Abeta rescue = qHTS for compounds that reverse cellular toxicity of Amyloid beta (A-beta) peptide in yeast: Primary Screen. yeast expressing A-beta42, growth rescue, OD600, 48 h; response scale: 0% DMSO, 100% iron-clioquinol control. Potency, µM (titrated, usually from 46.1 µM), most hits filed as activators. hit rate 0.063% among 410,000; note: nearly all actives have a fitted effect of over 55% in size
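Yeast growth medium received pinned compounds, then yeast cells expressing toxic A-beta were added; plates incubated at 30 C for 48 hr. Growth read as absorbance at 600 nm, normalized to DMSO and equimolar FeCl3 plus clioquinol controls.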
TDP43 rescue = qHTS of TDP-43 Inhibitors | hit rate 1.8% among 410,000 | Potency, µM (top dose mostly 46.1 µM), for inactives: top-dose growth rescue (activation), hits mostly activators | TDP-43 expressing yeast growth rescue, BacTiter-Glo, 24 h; note: % of control where 0% means no effect; nearly all actives have a fitted effect of over 50% in size
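Galactose-induced TDP-43 yeast, OD600=0.02, compound pinned; 24 hr, 30 deg C; BacTiter-Glo luminescence for growth. Inhibitors of TDP-43 toxicity read as activators.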
TSG101-PTAP inh = qHTS Assay for Iinhibitors of HIV-1 Budding by Blocking the Interaction of PTAP/TSG101; Tumor susceptibility gene 101 protein (Homo sapiens), Q99816; Fluorescence polarization, FITC-PTAP peptide / Tsg101 binding; Potency, µM (doses to about 115 µM), for inactives: at the top dose activity change, negative = inhibition, actives largely listed as inhibitors; 340,000 tested, under 10 active; AID 493005, 2010; active = well fitted inhibition curve with a large enough effect in the main read-out, with a control signal flat, not every such curve was filed as active; inconclusive = small, poorly fitted or top-dose-only effect, or effect the other way, or a change in a side signal; inactive = no such curve, though single readings can be large or run the other way; note: % of control where 0% means no effect
Target sequence (Q99816 whole entry, looked up): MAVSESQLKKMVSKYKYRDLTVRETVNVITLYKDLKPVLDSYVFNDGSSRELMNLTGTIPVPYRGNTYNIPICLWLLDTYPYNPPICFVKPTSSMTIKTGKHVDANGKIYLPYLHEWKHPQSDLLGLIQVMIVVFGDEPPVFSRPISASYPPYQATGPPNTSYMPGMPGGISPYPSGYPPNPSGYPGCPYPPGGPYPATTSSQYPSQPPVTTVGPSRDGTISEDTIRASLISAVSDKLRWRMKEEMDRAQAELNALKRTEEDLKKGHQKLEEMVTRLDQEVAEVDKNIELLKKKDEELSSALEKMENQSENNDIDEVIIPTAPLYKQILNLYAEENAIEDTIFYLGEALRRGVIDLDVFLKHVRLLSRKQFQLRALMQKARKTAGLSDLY
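FP read-out: FITC-PTAP peptide, 50 nM final, binding Tsg101 binding domain, 10 uM final; 20 min, r.t.; 10 mM HEPES pH 7.5, 0.15 M NaCl, 0.01% Tween 20, 3 mM EDTA, 0.1 mM TCEP.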
FUS suppressor = qHTS for Suppressors of FUS Proteinopathy: Primary screen using FUS-linked yeast assay; Potency, µM (top dose mostly 76.6 µM), actives largely listed as activators; hit rate 0.24% among 390,000; S. cerevisiae FUS-expressing, growth rescue, OD600, 24 h;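 note: plate controls were DMSO vehicle for no effect and reference control for full effect; nearly all actives have a fitted effect of over 55% in size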
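Steps: raffinose overnight preculture; dilution to OD 0.005 in 2% galactose minimal medium; compound addition (concentration series); 24hr at 30C, 99% humidity; absorbance read at 600 nm.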
aSyn yeast inh = qHTS of alpha-syn Inhibitors; Yeast expressing alpha-synuclein, growth rescue, BacTiter-Glo, 24 h; Potency, µM (titrated, usually from 46.1 µM), for inactives: top-dose growth rescue (activation), hits mostly activators; hit rate 0.14% among 370,000; AID 652106, 2013; note: % of control where 0% means no effect; nearly all actives have a fitted effect of over 65% in size
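Screening used galactose-induced yeast with toxic alpha-synuclein levels, exposed to compound for 24 hr at 30 deg C. Cell growth, read with BacTiter-Glo luminescence, gave the measured signal.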
An asterisk follows results filed as active; i = inactive; ? = inconclusive; nt = no result given. Shown are actives, neighbours in structure and some others; about 2.1% of the full set was active somewhere. Unless noted, calls come from the whole dose curve; as a rule, active = well fitted curve in the direction sought with a large enough effect; inconclusive = small, poorly fitted or top-dose-only effect, or another doubt; inactive = no such curve, though single readings can be large; an effect the other way counts as inactive or inconclusive. Potency is the fitted concentration of half-maximal effect.

SMILES | Abeta rescue | TDP43 rescue | TSG101-PTAP inh | FUS suppressor | aSyn yeast inh
O=c1c2ccccc2n(Cc2ccccc2)n1[C@@H](Cc1ccccc1)Cn1cc(C2CCCC2)nn1 | nt | nt | nt | i | nt
CC1=C(C(=O)N(C(C)C)C(C)C)CC(CC(=O)NCc2cccc3ccccc23)C(=O)N1Cc1ccc(F)cc1 (centres undefined) | i | -4.4% | nt | 17.8µM* | ?
CCc1ccc(N(CC)C(=O)Cc2c(C(=O)O)n(C)c3ccccc23)cc1 | i | 28.2µM* | -4.6% | i | -10.8%
Cc1cccc(-c2nc(CCNC(=O)c3ccc(Br)o3)cs2)c1 | i | 15.8µM* | nt | i | nt
O=C1c2ccccc2C(=O)N1CCc1c(-c2ccccc2)[nH]c2ccccc12 | i | 11.2µM* | 1.2% | i | 10.3%
CCN(CCCNC(=O)c1cc2cc3cc(C)ccc3nc2s1)c1cccc(C)c1 | i | 0.0% | nt | 31.6µM* | nt
Cc1csc(NC(=O)CSc2nc3ccccc3s2)n1 | i | 25.1µM* | -5.9% | i | 11.9%
Cc1cc(C)cc(OCCn2nnc3ccccc32)c1 | i | 22.4µM* | -3.3% | i | 2.6%
CCOc1ccc(N(CC(=O)Nc2ccccc2CC)S(=O)(=O)c2c(C)noc2C)cc1 | i | 12.2% | nt | i | nt
Cc1ccc(C2CC(c3ccccc3)=NN2c2ccc(S(N)(=O)=O)cc2)cc1 (centres undefined) | i | ? | nt | ? | 13.7%
COc1ccc(Cl)cc1NC(=O)C1CC(c2ccccc2Cl)=NO1 (centres undefined) | i | 9.1% | nt | i | -1.9%
Cc1ccc(-c2csc3nc[nH]c(=S)c23)cc1 | i | 17.8µM* | -1.1% | i | 8.8%
O=C(NCc1csc(-c2ccccc2)n1)c1cc(F)cc2c1OCOC2 | i | 12.6µM* | -1.7% | i | 5.7%
CC(=O)Nc1ccc(S(=O)(=O)N2CCN(c3cc(C)ccc3C)CC2)cc1 | i | 28.2µM* | -1.4% | ? | 9.1%
COc1ccc(-c2ccc(C(=O)NCc3ccc(N(C)C)cc3)c3occc23)c(C)c1 | i | 17.8µM* | nt | i | -1.3%
CN1CCCC(C)(C(=O)Nc2ccc(-n3cccc3)cc2)C1 (centres undefined) | i | 9.7% | nt | i | 0.6%
CSc1ccc(/C=C2\C=C(C(O)c3ccc(SC)cc3)c3ccccc32)cc1 (centres undefined) | nt | nt | nt | nt | 28.9%
Cc1ccc(C)c(CC(=O)N2CCCC(c3cc(C(=O)Nc4ccccc4Cl)no3)C2)c1 (centres undefined) | i | 10.1% | nt | i | 4.0%
Cc1ccccc1CNC(=O)C(=O)NCC(c1cccs1)S(=O)(=O)c1ccc(Cl)cc1 (centres undefined) | i | 10.0% | nt | i | nt
CCCCn1c(N)c(N(CCOC)C(=O)c2oc3ccc(Br)cc3c2C)c(=O)[nH]c1=O | i | 1.7% | -1.1% | 15.8µM* | -2.9%
O=C(Nc1ccccc1N1CCN(C(=O)c2ccc(Cl)cc2)CC1)c1cccc(F)c1 | i | ? | -2.3% | i | -6.9%
Cc1ccccc1C(=O)NNC(=S)NC(=O)c1ccc(Cl)cc1Cl | ? | 10µM* | -5.7% | i | 1.58µM*
CCc1ccc2occ(CC(=O)NCc3ccccc3)c2c1 | i | 11.2µM* | nt | i | nt
O=C(Nc1c(Cl)cccc1Cl)c1cc(-c2ccc3c(c2)OCO3)on1 | i | 32.6% | nt | i | nt
C=CCC[C@H](Cc1ccc(F)cc1)C(=O)OC[C@H](Cc1c[nH]c2ccccc12)NC(=O)[C@@H](CC=C)CC(=O)N(CCO)Cc1ccccc1 | i | 12.9% | -3.9% | 15.8µM* | 1.8%
SMILES | Abeta rescue | TDP43 rescue | TSG101-PTAP inh | FUS suppressor | aSyn yeast inh
N/C(=N\OC(=O)c1ccc(Br)o1)c1ccccn1 | i | 14.1µM* | -5.2% | i | -0.2%
O=C(CN1CCCN(Cc2ccccc2F)S1(=O)=O)Nc1ccc(F)c(Cl)c1 | ? | 11.2µM* | nt | i | nt
O=c1cc(N2CCOCC2)oc2c(-c3ccccc3)cccc12 | nt | nt | nt | nt | 21.5%
CCCOc1ccccc1Cn1c(=O)sc2ccccc21 | i | 5.0% | nt | i | nt
O=C(Nc1cccc(C(F)(F)F)c1)c1cc2nc(-c3ccccc3)cc(C(F)(F)F)n2n1 | i | 4.4% | nt | i | nt
Fc1ccccc1COc1ccc(/C=N/n2cnnc2)cc1 | i | 11.2µM* | -2.7% | i | 0.0%
CC1(C(=O)NS(=O)(=O)c2cccc(C#N)c2)CCN1C(=O)c1ccco1 (centres undefined) | i | 5.4% | nt | i | -1.6%
CCCCc1ccc(CC(=O)NO)cc1 | nt | nt | nt | nt | 15.8µM*
O=C(c1cc(-c2ccccc2)nc2ccccc12)N1CCN(c2ccccc2O)CC1 | i | ? | -2.6% | ? | -12.4%
CCN(CC)Cc1cc(Nc2c3ccccc3nc3c4ccccc4n(C)c23)cc(CN(CC)CC)c1O | i | 16.1% | 0.0% | nt | 3.4%
CCc1nn(CC(=O)NCCCOC)c(=O)c2cc3occc3n12 | i | -10.8% | nt | i | nt
COc1ccccc1NC(=O)C(C)OC(=O)C1CC(=O)N(c2ccc3c(c2)OCCO3)C1 (centres undefined) | i | -12.6% | 28.2µM* | i | 1.8%
O=S(=O)(Nc1ccc(-c2ccc(N3CCCCCC3)nn2)cc1)c1ccc(C(F)(F)F)cc1 | i | 4.6% | nt | i | nt
Clc1ccc(/C=C/c2ccncc2)cc1Cl | nt | nt | nt | nt | 6.1%
CCc1nnc2c(Nc3ccc(N(CC)CC)cc3C)nc3ccccc3n12 | i | -9.9% | nt | i | nt
Cc1ccc(C(=O)CCNc2ccc(F)c(Cl)c2)o1 | i | 10µM* | -6.3% | i | -8.6%
O=S(=O)(Nc1cccc2ccccc12)c1ccccc1 | i | 2.0% | -3.7% | i | 15.9%
CCN(CCCNC(=O)CSc1cc(=O)n(CC)c2ccccc12)c1cccc(C)c1 | i | -2.0% | nt | ? | nt
N#Cc1ccc(NC(=S)/N=C(\N)c2ccccc2)cc1 | ? | 11.2µM* | nt | i | -20.6%

Source: PubChem (National Center for Advancing Translational Sciences (NCATS))
